Values joined by “and” are separate entries in the source; they are usually repeats but may differ in a detail not shown here. Equal entries are not always repeated. A number with no mark means an inactive call. Inconclusive results are not listed. Active and inactive are the calls of the source.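 The calls were made as follows, unless noted: active = compounds whose dose series gives a full or clear partial fitted curve of increased nuclear translocation; inconclusive = weak partial curve or effect only at the top dose; inactive = no dose-dependent translocation response.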

Tested on in one experiment: not listed separately
Description: Stat Signaling Pathway (AID 446; active = well fitted curve in either direction with a large enough effect, not every such curve was filed as active;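 also: ME-180 cervical cancer cells given 40 pM IL-6 alongside compound; SIE-controlled beta-lactamase reporter measured as 460/530 nm FRET emission ratio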). The settings on record: ME-180 SIE beta-lactamase reporter, IL-6 stimulated, 5 h; series mostly up to 17.2 µM. Summed up:
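Screening format detects activators and inhibitors alike: ME-180 SIE-bla cells stimulated at 40 pM IL-6 for 5 hrs with compound, then dual-emission beta-lactamase read at 405 nm excitation.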
As to `CCCNC(C)(C)COC(=O)c1ccccc1`, the outcome was inactive. `CC(C)(C)C(=O)OCOC(=O)[C@@H]1N2C(=O)[C@@H](NC(=O)[C@H](N)c3ccccc3)[C@H]2SC1(C)C`: the molecule was called inactive. Still for that read-out and setting: with `CC(=O)[C@@]1(O)CC[C@H]2[C@@H]3C[C@H](C)C4=CC(=O)C=C[C@]4(C)[C@@]3(F)[C@@H](O)C[C@@]21C` the entry was “inactive”; with `COc1ccc(NS(=O)(=O)c2ccc(N)cc2)nn1`, “inactive”. On the same count and under the same terms, in the case of `Cn1c([N+](=O)[O-])cnc1COC(N)=O` it was “inactive”. Take `CC1CCc2cc(F)cc3c(=O)c(C(=O)O)cn1c23` (centres undefined): the molecule was classed as inactive.

For a further experiment, the target named is Glucocorticoid receptor (Homo sapiens) (UniProt P04150). Kind of experiment: GR-GFP Redistribution (AID 450). Also: potency is read from the fitted curve at half-maximal effect. As to conditions: U2OS GR-GFP nuclear translocation, laser cytometry, 2 h.
Chain of Glucocorticoid receptor (Homo sapiens) (P04150 whole entry, looked up): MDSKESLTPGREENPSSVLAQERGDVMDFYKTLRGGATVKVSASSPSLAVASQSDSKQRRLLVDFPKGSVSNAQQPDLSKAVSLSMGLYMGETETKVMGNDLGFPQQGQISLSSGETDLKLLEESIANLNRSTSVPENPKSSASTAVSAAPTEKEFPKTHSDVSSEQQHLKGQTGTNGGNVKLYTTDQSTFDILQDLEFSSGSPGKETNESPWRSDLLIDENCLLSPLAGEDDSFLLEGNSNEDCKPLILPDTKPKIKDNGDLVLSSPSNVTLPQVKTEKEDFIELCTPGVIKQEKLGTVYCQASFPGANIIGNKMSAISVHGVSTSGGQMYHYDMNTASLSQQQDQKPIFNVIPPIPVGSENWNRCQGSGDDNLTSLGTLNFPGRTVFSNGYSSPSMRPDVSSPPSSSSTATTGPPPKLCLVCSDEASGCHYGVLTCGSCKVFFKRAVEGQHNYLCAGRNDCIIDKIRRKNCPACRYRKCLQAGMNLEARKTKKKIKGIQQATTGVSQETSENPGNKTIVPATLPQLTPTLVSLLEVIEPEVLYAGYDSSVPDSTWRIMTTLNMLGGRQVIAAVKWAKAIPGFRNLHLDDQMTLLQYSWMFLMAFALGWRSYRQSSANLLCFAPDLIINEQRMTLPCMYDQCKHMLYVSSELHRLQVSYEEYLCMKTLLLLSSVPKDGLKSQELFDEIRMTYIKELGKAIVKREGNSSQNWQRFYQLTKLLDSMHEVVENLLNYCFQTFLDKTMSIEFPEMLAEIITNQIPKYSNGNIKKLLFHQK
Take `Cc1cc(NC(=O)C2=C(O)c3ccccc3S(=O)(=O)N2C)no1`: the Potency was above 20.6 µM. Take `CCCNC(C)(C)COC(=O)c1ccccc1`: the Potency was above 20.6 µM. Same read-out and setting: in the case of `CCN(CC)CCOC(=O)C(c1ccccc1)c1ccccc1` it was above 20.6 µM; in that of `NS(=O)(=O)c1cc2c(cc1C(F)(F)F)NCNS2(=O)=O`, above 20.6 µM; in that of `C[C@@H](N)C(=O)O`, above 46 µM. In the case of `CC(C)=CCC/C(C)=C/CO`, the Potency is above 46 µM. On the same count and under the same terms, with `O=C(O)c1ccccc1C(=O)Nc1ccc(S(=O)(=O)Nc2nccs2)cc1` the figure was above 20.6 µM. With `CN/C(=C\[N+](=O)[O-])NCCSCc1csc(CN(C)C)n1`, the Potency is above 20.6 µM. As for `O=C(O)CCCc1ccccc1`, the Potency was above 20.6 µM. The same measure, in the same setting: with `C[N+](C)(C)CC[N+]1(C)Cc2c(Cl)c(Cl)c(Cl)c(Cl)c2C1` the figure was above 46 µM; with `NC(N)=NS(=O)(=O)c1ccc(N)cc1`, above 20.6 µM; with `O=C(O)c1ccccc1OP(=O)(O)O`, above 20.6 µM. Turning to `C[C@@H]1CCC[C@H](C)N1`, the Potency was above 20.6 µM. On to `CC(=O)[C@@]1(O)CC[C@H]2[C@@H]3C[C@H](C)C4=CC(=O)C=C[C@]4(C)[C@@]3(F)[C@@H](O)C[C@@]21C`, for which the Potency was above 20.6 µM. With `CCOC(=O)[C@H](CCc1ccccc1)N[C@@H](C)C(=O)N1CCC[C@H]1C(=O)O`, the Potency is above 20.6 µM. Same read-out and setting: in the case of `O=C1c2ccccc2S(=O)(=O)N1CCCCN1CCN(c2ncccn2)CC1` it was above 46 µM; in that of `COc1ccc(NS(=O)(=O)c2ccc(N)cc2)nn1`, above 20.6 µM; in that of `NC(=O)CC[C@@H](N)C(=O)O`, above 46 µM.

In the case of `CN1CCCN=C1COC(=O)C(O)(c1ccccc1)C1CCCCC1` (centres undefined), the Potency was above 20.6 µM. On the same count and under the same terms, with `CC1(C)S[C@@H]2[C@H](NC(=O)C(C(=O)O)c3ccccc3)C(=O)N2[C@H]1C(=O)O` (some centres undefined) the figure was above 20.6 µM. Regarding `Cc1cccc(Nc2ccccc2C(=O)O)c1C`, the Potency was above 20.6 µM. On the same count and under the same terms, with `Cc1c(NC(C)C)c(=O)n(-c2ccccc2)n1C` the figure was above 20.6 µM; with `NS(=O)(=O)c1ccc(C(=O)O)cc1`, > 46 µM and > 20.6 µM; with `NC(N)=NCCN1CCCCCCC1`, above 20.6 µM. Same read-out and setting: with `CCN(CC)CCc1nc(-c2ccccc2)no1` the figure was above 20.6 µM. The same measure, in the same setting: in the case of `CC(=O)SC[C@@H](Cc1ccccc1)C(=O)NCC(=O)OCc1ccccc1` it was above 20.6 µM; in that of `COc1ccc2cc(CCC(C)=O)ccc2c1`, above 20.6 µM; in that of `Cn1c([N+](=O)[O-])cnc1COC(N)=O`, above 20.6 µM. With `CN1C(C)(C)CCCC1(C)C`, the Potency is > 46 µM and > 20.6 µM. As for `CN(C(=O)c1c(O)c2ccccc2n(C)c1=O)c1ccccc1`, the Potency is above 46 µM. Same read-out and setting: with `CC1CCc2cc(F)cc3c(=O)c(C(=O)O)cn1c23` (centres undefined) the figure was above 20.6 µM; with `CCc1cccc(CC)c1NC(=O)CN(CC(=O)O)CC(=O)O`, above 20.6 µM.

`OC(CCN1CCCC1)(c1ccccc1)C1CCCCC1` (centres undefined): the Potency is above 20.6 µM.

For the origin of these results see PubChem BioAssay (NCATS).
